# VDR inhibitor = blocks the human vitamin D receptor; P11473; VDR-SRC2-3 peptide fluorescence polarization, 2 h; Potency, µM, hits mostly inhibitors; hit rate 0.93% among 400,000
#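 The screen uses fluorescence polarization to detect compounds that interfere with recruitment of the SRC2-3 coactivator peptide to VDR; plates are read after 2 h at room temperature.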
# PLK1 PBD inh = PLK1 (human) polo-box domain binding inhibition. Plk1 PBD binding of FITC phosphopeptide, fluorescence polarization. Potency, µM, actives largely listed as inhibitors. hit rate 2.8% among 360,000; also: series mostly up to about 57 µM; nearly all actives have a fitted effect of over 65% in size
# Target sequence (P53350 whole entry, looked up, the tested form may be a part): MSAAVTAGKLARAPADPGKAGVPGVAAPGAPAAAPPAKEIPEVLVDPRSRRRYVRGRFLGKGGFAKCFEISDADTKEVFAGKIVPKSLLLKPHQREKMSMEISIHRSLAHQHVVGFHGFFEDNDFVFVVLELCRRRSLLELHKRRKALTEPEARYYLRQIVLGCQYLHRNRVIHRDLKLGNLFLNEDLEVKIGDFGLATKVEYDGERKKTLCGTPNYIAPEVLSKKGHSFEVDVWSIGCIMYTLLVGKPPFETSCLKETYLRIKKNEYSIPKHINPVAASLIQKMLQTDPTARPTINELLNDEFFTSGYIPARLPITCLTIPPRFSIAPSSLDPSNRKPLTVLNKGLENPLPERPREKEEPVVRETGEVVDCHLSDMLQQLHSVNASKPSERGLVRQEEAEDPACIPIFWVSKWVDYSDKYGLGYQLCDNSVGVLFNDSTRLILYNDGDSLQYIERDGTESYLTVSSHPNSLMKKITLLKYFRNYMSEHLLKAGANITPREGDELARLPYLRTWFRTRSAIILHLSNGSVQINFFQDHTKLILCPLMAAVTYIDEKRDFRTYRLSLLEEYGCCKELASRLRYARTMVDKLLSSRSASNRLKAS
# TSG101-PTAP inh = blocks PTAP/TSG101 interaction to inhibit HIV-1 budding | Q99816 | Fluorescence polarization, FITC-PTAP peptide / Tsg101 binding | Potency, µM (series often up to 115 µM), usual class: inhibitors | 340,000 tested, under 10 active; active = well fitted inhibition curve with a large enough effect in the main read-out, with a control signal flat, not every such curve was filed as active; inconclusive = small, poorly fitted or top-dose-only effect, or effect the other way, or a change in a side signal; inactive = no such curve, though single readings can be large or run the other way
#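 Fluorescence anisotropy tracks displacement of a FITC-tagged PTAP peptide (50 nM) from the Tsg101 binding domain (10 uM), following a 20 min room-temperature incubation at pH 7.5.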
# USP1-UAF1 inh = inhibitors of human USP1/UAF1 deubiquitinase; O94782; recombinant USP1/UAF1, Ub-Rhodamine cleavage fluorescence; Potency, µM (top dose mostly 57.1 µM), usual class: inhibitors; hit rate 0.23% among 390,000; AID 743255; also: nearly all actives have a fitted effect of over 60% in size
#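 1 nM enzyme complex + cpd, 15 min RT; start with Ub-Rho 150nM final; kinetic fluorescence ex 480/em 540, 6 reads q60 s. Buffer 50mM HEPES pH 7.8, 0.5mM EDTA, 0.1 mg/ml BSA, 1mM TCEP, 0.01% Tween-20.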
# GCN5L2 inh = inhibitors of human GCN5L2 histone acetyltransferase | GCN5L2 HAT assay, ThioGlo1 CoA-SH fluorescence | Potency, µM (series often up to 58.9 µM), hits mostly inhibitors | hit rate 0.21% among 390,000 | AID 504327
#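 ThioGlo1-coupled HAT assay: 20nM GCN5L2, 70uM acetyl-CoA, 75uM H3(1-25) peptide, pH 7.5. Fluorescence read at 340/540nm at start and after 20 min at room temperature.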
# Numbers stand for hits; – = inactive; ? = inconclusive; · = no result shown; ! = not confirmed by another sample. Only some compounds are listed: those with a hit (about 3% of all), similar ones and a draw of the others. Unless noted, calls follow the shape of the dose curve; as a rule, active = well fitted curve in the direction sought with a large enough effect; inconclusive = small, poorly fitted or top-dose-only effect, or another doubt; inactive = no such curve, though single readings can be large; an effect the other way counts as inactive or inconclusive.
SMILES,VDR inhibitor,PLK1 PBD inh,TSG101-PTAP inh,USP1-UAF1 inh,GCN5L2 inh
Cc1cccc(S(=O)(=O)NNC(=O)Cc2cccn2C)c1,–,27µM,–,–,–
Cc1ccc(-n2cccc2/C=C2\C(=N)N3N=C(c4ccco4)SC3=NC2=O)cc1,–,30µM,–,–,?
COc1cc(C2c3c(-c4cc(C)ccc4O)n[nH]c3C(=O)N2CCCO)ccc1OCCC(C)C (stereo unspecified),–,·,·,–,–
O=[N+]([O-])c1ccc(-c2nnc3n2CCCCC3)cc1,–,–,–,–,–
CC(C)c1cnc2c(c1SCC(=O)Nc1cccc([N+](=O)[O-])c1)c(=O)n(C)c(=O)n2C,–,·,·,–,–
CC1(C)C(/C=C/C=C/C=C/C=C2\N(CCCCS(=O)(=O)O)c3ccc4ccccc4c3C2(C)C)=[N+](CCCCS(=O)(=O)[O-])c2ccc3ccccc3c21,?,?,–,–,10µM
Cc1[nH]n(-c2ccccc2)c(=O)c1N=Nc1ccc2c(c1)OCCO2,–,–,–,–,–
Cc1ccc(CCNS(=O)(=O)c2cc(-c3cc(C)no3)ccc2C)cc1,–,·,·,–,–
Cc1ccccc1CN1C(=O)c2ccccc2Sc2ccc(C(=O)NC3CCCC3)cc21,–,·,·,–,–
Cc1cc2c(cc1NS(=O)(=O)c1ccc(NC(=O)CC(C)C)cc1)n(C)c(=O)c(=O)n2C,–,·,·,–,–
Fc1ccc(CSc2ncnc3scc(-c4ccccc4)c23)cc1,–,–,–,–,–
CC1CC(C)C(=NNC(N)=O)C(C(O)CC2CCC(=O)NC2=O)C1 (stereo unspecified),–,–,–,–,·
COC(=O)Cc1ccc(O)c(N)c1,?,9.47µM,–,–,–
O=C(CSc1nnc(CNc2ccc(F)cc2)o1)OC1CCCCC1,?,21µM,–,–,–
COc1cc(OC)c2c(O)c3c(c(-c4c5c(c(O)c6c(OC)cc(OC)cc46)CO[C@@H](C)[C@H]5O)c2c1)[C@H](O)[C@H](C)OC3,–,21µM,–,?,?
CCOc1ccc(Sc2cc(C(=O)NCCc3ccc(OC)c(OC)c3)c3ccccc3n2)cc1,–,·,·,–,–
O=C(c1ccco1)N(Cc1cccnc1)c1nc2ccc(F)cc2s1,–,·,·,–,–
O/C(=C\c1nc2ccccc2nc1/C=C(\O)c1ccccc1)c1ccccc1,79µM,?,–,–,–
C=CCSC1=C(C#N)C(c2ccccc2OCC)C(C#N)C(=O)N1 (stereo unspecified),–,27µM,–,–,–
COc1ccc(N2C(=O)c3cc4ccccc4cc3C2=O)cc1,?,27µM,–,–,–
COC(=O)COc1ccc(NS(=O)(=O)c2cccc([N+](=O)[O-])c2)cc1,–,24µM,–,–,–
Cc1ccc(CNC(=O)c2cn(C)c(=O)c3c2c2ccccc2n3C)o1,–,–,–,–,–
COc1cc(C(=O)NC(=S)Nc2ccc(Cl)cn2)cc(OC)c1OC,?,24µM,–,–,–
CCOc1ccc(C(=O)CCN2CCCCC2)cc1,?,?,–,–,–
COc1ccc2c(CCNC(N)=S)c[nH]c2c1,?,18.9µM,–,–,–
SMILES,VDR inhibitor,PLK1 PBD inh,TSG101-PTAP inh,USP1-UAF1 inh,GCN5L2 inh
CCCCSc1nc2c([nH]1)c(=O)n(C)c(=S)n2C,–,–,–,–,·
COc1cc(C(=O)OCc2cc(=O)oc3c(C)c(C)ccc23)ccc1OC(F)F,?,24µM,–,–,–
CC(=O)Nc1nc(=S)n(-c2ccccc2)[nH]1,–,26.7µM,–,–,–
CCc1nnc(NC(=O)c2ccc(S(C)(=O)=O)cc2)s1,20µM,9.5µM,–,–,–
COC(=O)[C@@]1(Cc2ccc(OC)cc2)[C@@H]2C(=CC(=O)[C@H]2CC(=O)C(=O)N2CCCC2)CN1C(=O)c1ccccc1,89µM,–,–,–,–
CC1CCc2c(sc3nnn(CCCCOc4ccc(Cl)cc4)c(=O)c23)C1 (stereo unspecified),–,·,·,–,–
Cc1sc2ncn(CC(=O)N3CCN(c4ccc(Cl)cc4)CC3)c(=O)c2c1S(=O)(=O)N1CCN(c2ncccn2)CC1,–,·,·,–,–
Cn1c(N)c(C(=O)CCl)c(=O)n(Cc2ccccc2)c1=O,–,17µM,–,–,–
Cc1ccc(S(=O)(=O)N2c3ccccc3NC(=O)CC2C)cc1 (stereo unspecified),–,–,–,–,–
COc1ccc(C2=NOC(C(=O)NCc3ccccc3)C2)cc1 (stereo unspecified),–,27µM,–,–,–
CSC1=NSC2=NC(=O)/C(=C\c3ccc(OC(=O)c4ccco4)cc3)C(=N)N12,–,?,–,–,–
Cc1ccc(Nc2c(-c3ccc(C)o3)nc3cnccn23)cc1,71µM,14µM,–,–,–
O=C(CNC(=O)c1ccccc1)N=Nc1c(O)[nH]c2ccc(Br)cc12,–,–,–,–,–
Oc1ccc(N=Nc2ccc3ccccc3c2)cc1,–,–,–,–,–
O=C(O)c1cc(Cl)c2ccccc2c1O,–,–,–,–,–
C=C(C)CC1N(c2cccc(OC)c2)C(=O)C2C(C(=O)O)C3C=CC21O3 (stereo unspecified),–,26.7µM,–,–,–
COc1ccc(C)cc1-n1[nH]nnc1=S,–,–,–,–,–
COc1ccccc1N(C)S(=O)(=O)c1ccc(C(=O)O)cc1,–,–,–,–,–
COc1ccc(N2CCN(C(c3ccccc3)c3nnc(-c4ccccc4Cl)o3)CC2)cc1 (stereo unspecified),–,·,·,–,–
Cc1[nH]c2ccccc2c1C(c1ccncc1)N1CCC(C)CC1 (stereo unspecified),–,?,–,–,–
COc1ccc(C(Sc2ccccc2)c2ccccc2)cc1OC (stereo unspecified),–,–,–,?,–
Cc1[nH]n(-c2ccccc2)c(=O)c1N=Nc1c(O)cc(S(=O)(=O)N(C)C)c2ccccc12,–,30µM,–,–,?
Cc1cc(C)c2c(=O)n(CC(=O)Nc3ccc(Cl)cc3)sc2n1,40µM,1.3µM,–,–,?
Cc1ccnc(SCc2cc(=O)c(OC(=O)c3cc([N+](=O)[O-])ccc3Cl)co2)n1,–,24µM,–,–,–
Cc1ccc(Sc2cc(NCCCO)c([N+](=O)[O-])c3nonc23)cc1,?,24µM,–,–,–
SMILES,VDR inhibitor,PLK1 PBD inh,TSG101-PTAP inh,USP1-UAF1 inh,GCN5L2 inh
CC1=CC2C(=O)c3cccc(O)c3C(=O)C2C(O)=C1 (stereo unspecified),25µM,·,·,·,·
c1ccc(Cn2c(SCc3nc4ccccc4s3)nnc2-c2ccco2)cc1,–,21.2µM,–,–,–
O=C(Nc1nc(-c2ccccc2)cs1)c1ccccc1F,–,–,–,–,–
CSc1ccc(OC2CCCCC2NS(=O)(=O)c2ccccc2)cc1 (stereo unspecified),–,23.8µM,–,–,–
O=C1CCCCCN1C(=O)c1ccccc1,–,–,–,–,·
COc1ccc(NC(=O)NCc2ccco2)c(OC)c1,?,12µM,–,–,–
CCNC(=O)C1CCN(S(=O)(=O)c2ccc(F)cc2)CC1,?,21.2µM,–,–,–

# Screening results as filed in PubChem BioAssay.
